Where “and” joins values, the source holds several entries; their conditions need not be identical. Equal values may be shown once. Results filed as inconclusive are left out. A number with no mark means an inactive call. Calls of active or inactive are those of the source. Calls come from the whole dose curve; as a rule, active = well fitted curve in the direction sought with a large enough effect; inconclusive = small, poorly fitted or top-dose-only effect, or another doubt; inactive = no such curve, though single readings can be large; an effect the other way counts as inactive or inconclusive. Where a SMILES comes first, the peptide text is derived from it. [ ]: non-standard residue; d: D form. pGlu = O=C1CC[C@@H](C(=O)O)N1; Thz = O=C(O)[C@@H]1CSCN1

The source of these data is PubChem BioAssay (NCATS).
Potency is the fitted concentration of half-maximal effect.

Chain of N-terminal Xaa-Pro-Lys N-methyltransferase 1 (Homo sapiens) (Q9BV86 whole entry, looked up): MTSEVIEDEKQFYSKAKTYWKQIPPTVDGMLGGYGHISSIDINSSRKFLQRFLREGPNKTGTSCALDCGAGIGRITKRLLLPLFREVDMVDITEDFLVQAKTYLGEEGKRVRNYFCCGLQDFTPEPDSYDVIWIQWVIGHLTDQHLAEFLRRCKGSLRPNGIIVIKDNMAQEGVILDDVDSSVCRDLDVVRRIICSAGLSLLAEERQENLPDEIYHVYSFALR

The target in one assay is N-terminal Xaa-Pro-Lys N-methyltransferase 1 (Homo sapiens) (UniProt Q9BV86). Put plainly: Confirmatory qHTS for Inhibitors of N-terminal methyltransferase 1 (NTMT1): MTaseGlo Assay (AID 1645874). Note: nearly all actives have a fitted effect of over 65% in size. As to conditions: NTMT1 enzyme, MTase-Glo SAH luminescence. The essentials:
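Compounds are incubated with 125 nM NTMT1 and 100 uM SAM for 15 min before the SPKRIA peptide (1 uM) starts a 30 min room-temperature methylation. SAH is measured by coupled luciferase luminescence and curves fitted to a Hill equation.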
Background: In qHTS, concentration-response curves come from the screen itself.
`O=C1NC(=O)/C(=C/c2ccc(-c3ccc(F)cc3O)o2)S1`: the Potency was 34.5 µM (active).
With `Clc1ccccc1-c1nc(-c2ccncc2)no1`, the Potency is 25.1 µM (active).
Still for that read-out and setting: under `Nc1ncnc2c1c(I)cn2[C@@H]1C[C@H](N)[C@@H](O)[C@H]1O` stands 3.65 µM (active); under `CN=c1nc(-c2ccccc2)n(-c2ccccc2)s1`, 0.851 µM (active); under `O=c1cc(-c2ccccc2)oc2ccccc12`, 50.1 µM (active).
As for `N.N.N.N.N.N.N.N.N.N.N.N.N.N.O.O.[Ru+4].[Ru+5].[Ru+5]`, the Potency was 27.4 µM (active).

Tested on in another assay: not listed separately
Put plainly: Primary qHTS for inhibitors of nuclear receptor binding SET domain protein 2 (NSD2) in an isogenic RCH-ACV NSD2 p.E1099K mutant (9B) (AID 1645876). For activity change, negative = viability loss: % is set by controls: 0 for no effect and ±100 for the full control effect. Note: nearly all actives have a fitted effect of over 70% in size. As to conditions: RCH-ACV NSD2 E1099K (9B) viability, CellTiter-Glo, 72 h; series mostly up to 44.9 µM; activity change, negative = viability loss: at the top concentration.
Take `CC1(C)S[C@@H]2[C@H](NC(=O)[C@H](N)c3ccc(O)cc3)C(=O)N2[C@H]1C(=O)O`: the “activity change, negative = viability loss” value was -9.51%.
For `C=CCCCCCCCCC(=O)O`, the “activity change, negative = viability loss” value was 1.39%.
The same measure, in the same setting: under `CN1[C@@H]2CC[C@H]1CC(OC(c1ccccc1)c1ccccc1)C2` (stereo partly specified) stands -21.6%; under `N=C(N)N`, -4.74%; under `CN1CC(=O)N/C1=N/C(=O)Nc1cccc(Cl)c1`, -0.0874%.
The same measure, in the same setting: under `NCCO` stands 0.0498% [at 91.9 µM].
On to `O=C1CC[C@@H](C(=O)N2CSC[C@H]2C(=O)O)N1` ([pGlu]-[Thz]-OH), for which the result was inactive.
Take `CNC(=O)c1c(I)c(NC(=O)CCCCC(=O)Nc2c(I)c(C(=O)O)c(I)c(C(=O)NC)c2I)c(I)c(C(=O)O)c1I`: the “activity change, negative = viability loss” value is 6.34%.
Turning to `O=C1NC(=O)/C(=C/c2ccc(-c3ccc(F)cc3O)o2)S1`, the Potency is 14.8 µM (active).
Same read-out and setting: the same measure for `COc1cc(CNC(=O)CCCC/C=C/C(C)C)ccc1O`: 7.28 µM (active) and 4.68 µM (active); for `CC(C(=O)O)c1ccc2c(c1)[nH]c1ccc(Cl)cc12` (stereo unspecified): “inactive”; for `CN(C)c1ccc(C(=C2C=CC(=[N+](C)C)C=C2)c2ccccc2)cc1`: 0.0944 µM (active).
`CCCCCCCCCCCCOCCO`: the “activity change, negative = viability loss” value is -15.6%.
On to `C=CCc1cccc(/C=N/NC(=O)CN2CCN(Cc3ccccc3)CC2)c1O`, for which the Potency was 7.42 µM (active).
With `C[C@H](O)[C@H](O)[C@H]1CNc2nc(N)[nH]c(=O)c2N1`, the call was inactive.
Consider `O=C(Nc1ccc2c(c1)CCN(Cc1ncn[nH]1)C2)c1ccccc1-c1ccc(C(F)(F)F)cc1`, for which the “activity change, negative = viability loss” value is -4.59%.
With `Nc1ncnc2c1c(I)cn2[C@@H]1C[C@H](N)[C@@H](O)[C@H]1O`, the Potency is 18.4 µM (active).
With `CC1(C)S[C@@H]2[C@H](NC(=O)[C@H](NC(=O)N3CCN(S(C)(=O)=O)C3=O)c3ccccc3)C(=O)N2[C@H]1C(=O)O`, the result was inactive.
On to `CC(C(=O)O)c1ccc(C(=O)c2ccccc2)s1` (stereo unspecified), for which the “activity change, negative = viability loss” value was -0.461%.
Turning to `COc1cc(/C=C/C(=O)N2CCN(CC(=O)N3CCCC3)CC2)cc(OC)c1OC`, the “activity change, negative = viability loss” value was 2.75%.
On to `C/C(=N\O)c1ccc(OCC(=O)N2CCCCC2)cc1`, for which the “activity change, negative = viability loss” value was -12.7%.
Turning to `O=C(Nc1ccc(C(=O)O)c(O)c1)c1ccccc1`, the “activity change, negative = viability loss” value was -1.59%.
Regarding `CC(=O)c1ccc(OCC(=O)N2CCCCC2)cc1`, the result was inactive.
On to `O=C1NC(=O)/C(=C/c2ccc3nccnc3c2)S1`, for which the “activity change, negative = viability loss” value was -12.1%.
`CC(N)C(=O)OC(C)(C)Cc1ccc(Cl)cc1` (stereo unspecified): the call was inactive.
As for `CS(=O)(=O)c1ccc(-n2nc(C(F)(F)F)cc2-c2ccc(F)cc2)cc1`, the “activity change, negative = viability loss” value is -24.5%.
On to `CCN1/C(=C/C(C)=O)Sc2ccc(OC)cc21`, for which the “activity change, negative = viability loss” value was -46.1%.
With `Nc1ccc(C(=O)O)c(O)c1`, the molecule was called inactive.
Take `O=C(CS)Nc1ccccc1`: the “activity change, negative = viability loss” value is -4.17%.
Turning to `CCNC(=O)[C@H]1O[C@@H](n2cnc3c(N)nc(NCCc4ccc(CCC(=O)O)cc4)nc32)[C@H](O)[C@@H]1O`, the “activity change, negative = viability loss” value was 8.18%.
On the same count and under the same terms, the same measure for `COc1cc2c3cc1Oc1cc(ccc1O)C[C@@H]1c4c(cc(OC)c(O)c4Oc4ccc(cc4)C[C@@H]3N(C)CC2)CC[N+]1(C)C`: 7.34%.

Tested on in a further assay: not listed separately
The assay is described as follows: Primary qHTS for inhibitors of nuclear receptor binding SET domain protein 2 (NSD2) in an RCH-ACV wild type WT cells (2C) (AID 1645877). For activity change, negative = cell killing: % is set by controls: 0 for no effect and ±100 for the full control effect. Note: nearly all actives have a fitted effect of over 70% in size. As to conditions: RCH-ACV (leukaemia line) NSD2 WT (2C) viability, CellTiter-Glo, 72 h; series mostly up to 44.9 µM; activity change, negative = cell killing: at the top concentration.
As for `CC1(C)S[C@@H]2[C@H](NC(=O)[C@H](N)c3ccc(O)cc3)C(=O)N2[C@H]1C(=O)O`, the “activity change, negative = cell killing” value was -8.26%.
For the molecule `C=CCCCCCCCCC(=O)O`, the molecule was classed as inactive.
For the molecule `N=C(N)N`, the result was inactive.
Turning to `CN1CC(=O)N/C1=N/C(=O)Nc1cccc(Cl)c1`, the “activity change, negative = cell killing” value was -21.4%.
As for `O=C1CC[C@@H](C(=O)N2CSC[C@H]2C(=O)O)N1` ([pGlu]-[Thz]-OH), the molecule was classed as inactive.
Take `CNC(=O)c1c(I)c(NC(=O)CCCCC(=O)Nc2c(I)c(C(=O)O)c(I)c(C(=O)NC)c2I)c(I)c(C(=O)O)c1I`: the “activity change, negative = cell killing” value is -4.84%.
`O=C1NC(=O)/C(=C/c2ccc(-c3ccc(F)cc3O)o2)S1`: the Potency was 10.5 µM (active).
As for `COc1cc(CNC(=O)CCCC/C=C/C(C)C)ccc1O`, the Potency is 7.28 µM (active) and 4.17 µM (active).
Regarding `CC(C(=O)O)c1ccc2c(c1)[nH]c1ccc(Cl)cc12` (stereo unspecified), the Potency entry was “inactive”.
Still for that read-out and setting: under `CN(C)c1ccc(C(=C2C=CC(=[N+](C)C)C=C2)c2ccccc2)cc1` stands 0.188 µM (active); under `C=CCc1cccc(/C=N/NC(=O)CN2CCN(Cc3ccccc3)CC2)c1O`, 7.42 µM (active).
With `C[C@H](O)[C@H](O)[C@H]1CNc2nc(N)[nH]c(=O)c2N1`, the “activity change, negative = cell killing” value is -2.79%.
`Nc1ncnc2c1c(I)cn2[C@@H]1C[C@H](N)[C@@H](O)[C@H]1O`: the Potency was 23.1 µM (active).
Regarding `CC1(C)S[C@@H]2[C@H](NC(=O)[C@H](NC(=O)N3CCN(S(C)(=O)=O)C3=O)c3ccccc3)C(=O)N2[C@H]1C(=O)O`, the call was inactive.
`CC(C(=O)O)c1ccc(C(=O)c2ccccc2)s1` (stereo unspecified): the “activity change, negative = cell killing” value was 8.23%.
Same read-out and setting: under `COc1cc(/C=C/C(=O)N2CCN(CC(=O)N3CCCC3)CC2)cc(OC)c1OC` stands -3.07%.
Consider `C/C(=N\O)c1ccc(OCC(=O)N2CCCCC2)cc1`, for which the “activity change, negative = cell killing” value is -4.2%.
Consider `O=C(Nc1ccc(C(=O)O)c(O)c1)c1ccccc1`, for which the “activity change, negative = cell killing” value was 8.01%.
As to `CC(=O)c1ccc(OCC(=O)N2CCCCC2)cc1`, the “activity change, negative = cell killing” value was -25.5%.
Take `CS(=O)(=O)c1ccc(-n2nc(C(F)(F)F)cc2-c2ccc(F)cc2)cc1`: the “activity change, negative = cell killing” value was -30.2%.
In the case of `Nc1ccc(C(=O)O)c(O)c1`, the “activity change, negative = cell killing” value was 8.44%.
The same measure, in the same setting: the same measure for `O=C(CS)Nc1ccccc1`: -6.55%.
Consider `CCNC(=O)[C@H]1O[C@@H](n2cnc3c(N)nc(NCCc4ccc(CCC(=O)O)cc4)nc32)[C@H](O)[C@@H]1O`, for which the “activity change, negative = cell killing” value was 7.33%.
Regarding `COc1cc2c3cc1Oc1cc(ccc1O)C[C@@H]1c4c(cc(OC)c(O)c4Oc4ccc(cc4)C[C@@H]3N(C)CC2)CC[N+]1(C)C`, the “activity change, negative = cell killing” value is 1.58%.
